Screens deposited in PubChem BioAssay by National Center for Advancing Translational Sciences (NCATS).
Compounds with a hit are over-represented: about 1.5% of the library has one in this group of screens.
GALK inhibitor: inhibitors of human galactokinase; Purified GALK, Kinase-Glo residual ATP luminescence; Potency, µM (highest dose often 57.5 µM), for the others: at the top dose activity change, negative = inhibition, usual class: inhibitors; 0.007% of 270,000 active; note: potency is the fitted concentration of half-maximal effect
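The enzyme phosphorylates galactose (100 uM) using ATP (35 uM); inhibition is detected as higher residual ATP, quantified by bioluminescence after 1 h reaction at room temperature, pH 8.0.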
Giardia killer: Giardia lamblia killing | Giardia lamblia trophozoite viability | activity change, % at 7.66 µM, hits read low | 0.15% of 340,000 active; in the data active = activity change below about -80%; inconclusive = between about -30% and that limit;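 note: parasites exposed to compound for two days anaerobically before the ATP read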
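Viability, read as ATP luminescence: trophozoites at 100 cells/well, compound added, 48 hrs anaerobic at 37 deg C, then 15-30 min room-temperature development before reading.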
Coupling enz: counter-screen for Giardia aldolase inhibitors: coupling enzyme system | coupling enzyme system counterscreen, AmpLite Red fluorescence | 0.67% of 290,000 active | AID 2472 | activity change, negative = inhibition, % at 58.2 µM, hits read low; in the data active = activity change below about -30%
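Fluorescence at 525 nm excitation and 598 nm emission measured inhibition of the coupled detection system without aldolase. Compounds (at 57.5 uM final) were preincubated 10 min at room temperature with coupling enzyme reagent before a 20 min substrate/AmpLite Red step.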
PI4K2A block: PI4K2A (human) kinase inhibition | purified PI4K2A, ADP-Glo luminescence, 1 h; active compounds read low | 0.13% of 420,000 active | Q9BTU6 | activity change, negative = inhibition, % at 76.9 µM; in the data active = activity change below about -50%; inconclusive = mostly about -30% to -49%;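 note: -100% = wells without enzyme as full effect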
Target sequence (Q9BTU6 whole entry, looked up): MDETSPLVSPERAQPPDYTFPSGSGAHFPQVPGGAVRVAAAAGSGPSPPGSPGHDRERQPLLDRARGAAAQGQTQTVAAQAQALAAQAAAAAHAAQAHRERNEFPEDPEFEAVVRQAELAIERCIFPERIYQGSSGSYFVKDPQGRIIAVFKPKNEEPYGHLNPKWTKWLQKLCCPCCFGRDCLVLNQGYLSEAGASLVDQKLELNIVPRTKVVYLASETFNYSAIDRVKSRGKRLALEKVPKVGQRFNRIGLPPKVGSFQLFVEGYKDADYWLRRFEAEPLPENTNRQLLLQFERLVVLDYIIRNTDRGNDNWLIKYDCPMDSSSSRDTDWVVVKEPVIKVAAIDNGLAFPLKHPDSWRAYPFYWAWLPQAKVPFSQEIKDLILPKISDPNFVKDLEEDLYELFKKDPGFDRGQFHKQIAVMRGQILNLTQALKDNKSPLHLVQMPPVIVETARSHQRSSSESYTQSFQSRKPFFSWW
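In this quantitative HTS, ADP production by PI4K2A was quantified luminescently after 1 h at ambient temperature; 100 microM adenosine served as plate-quality control.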
TrxR1 substrate: is turned over as a substrate by rat TrxR1. Potency, µM (series often up to 114 µM), without a hit: at the top dose activity change, negative = substrate turnover. AID 588456. O89049. 0.01% of 390,000 active. purified TrxR1 substrate turnover, NADPH consumption readout; note: potency is the fitted concentration of half-maximal effect; nearly all actives have a fitted effect of over 50% in size
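Rat TrxR1, dispensed at 90 nM, was prereduced with 400 uM NADPH (final) for 5 min at ~22 deg C, then incubated with compound 15 min before 400 uM selenite. A first-read NADPH fluorescence drop versus no-compound background flagged substrates.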
TrxR1 inh: rat TrxR1 inhibition | O89049 | recombinant rTrxR1, NADPH fluorescence consumption, selenite substrate | Potency, µM (titrated, usually from 114 µM), for the others: top-dose activity change, negative = inhibition, hits mostly inhibitors | 1% of 390,000 active | AID 588453; note: potency is the fitted concentration of half-maximal effect; nearly all actives have a fitted effect of over 65% in size
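Rat TrxR1 (90 nM in the dispensed reagent) was pre-reduced with 400 uM NADPH for 5 min at room temperature, then incubated with compound for 15 min. After 400 uM selenite was added, NADPH fluorescence (Ex 340/Em 450 nm) was followed for 8 min.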
Active calls of the source: *; ? = inconclusive; · = no result shown; ! = a repeat was not active; [ ] = dose if it differs, or a comment. Unless noted, calls come from the whole dose curve; as a rule, active = well fitted curve in the direction sought with a large enough effect; inconclusive = small, poorly fitted or top-dose-only effect, or another doubt; inactive = no such curve, though single readings can be large; an effect the other way counts as inactive or inconclusive. Unless noted, % is set by controls: 0 for no effect and ±100 for the full control effect.

SMILES	GALK inhibitor	Giardia killer	Coupling enz	PI4K2A block	TrxR1 substrate	TrxR1 inh
O=S(=O)(Nc1cccc2cccnc12)c1ccc(Br)cc1	·	·	-17	·	·	·
COc1ccc(NC(=O)c2c(NCc3sccc3C)sc3c2CCCCC3)c(OC)c1	·	·	·	-6	-2%[57.1 µM]	18µM*
COCCCN1C(=O)[C@H](CC(=O)N2CCOCC2)[C@]2(C(=O)OC)CCCCC=C12	·	·	·	-4	·	·
Cc1cc(C)c(OCC(=O)OCCNC(=O)c2cccnc2)c(C)c1	0%	0	1	1	-3%	50µM*
Cc1ccc(CNC(=O)C2CCC(=O)N(Cc3cccc(C(F)(F)F)c3)C2)o1 (centres undefined)	·	-15	·	-2	8%	35µM*
CCSc1nc2c(c(=O)[nH]c(=O)n2C)n1CC(O)COc1ccc(Cl)cc1 (centres undefined)	·	·	·	-8	7%	6%
CC1(C)CC(=O)C2=C(C1)N(c1ccccc1)C(=O)C(C(=O)OCc1ccccc1)C2 (centres undefined)	·	5	·	4	-4%	9%
Cc1ccc(OC(=O)c2cc(-c3ccc4c(c3)OCCO4)on2)c(C)c1	·	·	·	5	1%	-2%
CC(=O)C1=C(C)OC(N)=C(C#N)C1c1cccc2ccccc12 (centres undefined)	4%	-2	-34*	-1	10%[57.1 µM]	-40%
C/C(=N/NC(=O)C(O)(c1ccccc1)c1ccccc1)c1ccc([N+](=O)[O-])o1	0%	-90*	-5	-5	13%[57.1 µM]	?
Cc1c(C(=O)Oc2cc(N)n(S(C)(=O)=O)n2)cccc1[N+](=O)[O-]	4%	0	5	27	5%	25µM*
Cn1cnc([N+](=O)[O-])c1Sc1nc2ccccc2[nH]1	-5%	-18	5	5	6%[57.1 µM]	3.5µM*
Cc1ccc(N(CC(O)COCc2ccco2)S(=O)(=O)c2ccc(C)cc2)cc1 (centres undefined)	-4%	-6	4	-23	4%	7.1µM*
CCOC(=O)c1ccc(-n2c(CN3CCC(O)CC3)nc3ccc([N+](=O)[O-])cc3c2=O)cc1	4%	-6	-2	-1	-10%	50µM*
COC(=O)CCSc1cc(NCCOC(C)=O)c([N+](=O)[O-])c2nonc12	0%	12	-5	-6	-20%	44%[0.0914 µM]
CCc1cccc(C)c1NC(=O)COCc1cc(-c2ccc3c(c2)OCO3)on1	·	·	·	-5	-10%	9%
O=C(C[n+]1cccc2cccc(O)c21)c1ccc(F)cc1	·	·	·	·	1%	-9%
Cc1ccc(NS(=O)(=O)c2ccc(Br)s2)nc1	2%	-12	-37*	1	5%	-4%
CN(C)c1ccc(-c2[nH][nH]c(=O)c2NC(=O)c2ccc3ccccc3n2)cc1	·	·	·	-65*	·	·
CC1=CC(C)(C)Nc2ccc(OC(=O)CN3C(=O)CCC3=O)cc21	-2%	-18	-32*	4	18%	-2%
CC[C@H](C)[C@H](NC(=O)[C@H](C)NC(=O)CNC(=O)[C@H](CCCN=C(N)N)NC(=O)[C@H](C)NC(=O)[C@H](CC(C)C)NC(=O)[C@H](CCC(=O)O)NC(=O)[C@H](CC(C)C)NC(=O)[C@H](C)NC(=O)[C@@H](N)CCC(=O)O)C(=O)N[C@@H](Cc1ccccc1)C(=O)N[C@@H](CCC(N)=O)C(=O)N[C@@H](C)C(=O)O	·	·	-1	·	·	·
O=C(Cc1cccc(F)c1)NO	·	·	·	·	6%	14%
CN(C)c1ccc(C=O)c(O)c1	·	·	·	·	-21%	-24%
COc1ccc2c(c1)CCc1c(C(=O)N3CCCCCC3)noc1-2	0%	22	-5	5	1%	11µM*
O=S(=O)(NCC(c1ccc2c(c1)OCO2)N1CCOCC1)c1ccc(Br)cc1 (centres undefined)	·	-28	·	-18	4%[57.1 µM]	5%[57.1 µM]
SMILES	GALK inhibitor	Giardia killer	Coupling enz	PI4K2A block	TrxR1 substrate	TrxR1 inh
CCCC(=O)OCCNc1cc(SCCC(=O)OC)c2nonc2c1[N+](=O)[O-]	1%	-8	-23	8	-12%	10µM*
Cc1ccc2c(c1)c(=O)c1c3n2CCN(C(=O)CCl)C3CC1 (centres undefined)	-3%	-24	-42*	?	14%[57.1 µM]	14µM*
O=C1C=C(Nc2ccc(O)cc2)C(=O)c2ccccc21	9%	-14	-16	-56*	5%	5%
Cn1cc(S(C)=O)c(=O)c2ccc(F)cc21 (centres undefined)	·	·	·	-5	·	·
COc1ccc(C2CC(c3cccs3)=NN2C(=O)c2ccccc2)cc1OC (centres undefined)	0%	-14	0	1	12%[57.1 µM]	13%[57.1 µM]
CCN(C(=O)c1sc2nc3n(c(=O)c2c1C)CCCCC3)c1ccc(OC)cc1	·	·	·	-8	-1%	71µM*
CCOc1ccc(-n2c(Cc3ccccc3)nnc2SCc2nc(-c3cccs3)no2)cc1	·	·	·	5	-4%	21%
Cc1ccc2c(c1)CC1(CN2C)C(=O)OC(C)(C)OC1=O	-2%	15	-6	1	2%	20µM*!
CC1=C(CC(=O)c2ccccc2)C(=O)c2ccccc2C1=O	-9%	-11	-36*	2	-1%	2%
CCN(CC)c1ccc(NC(=S)NC(=O)c2cccs2)cc1	4%	5	1	-1	-7%[57.1 µM]	79µM*
O=C(CSc1oc(-c2ccco2)nc1S(=O)(=O)c1ccc(F)cc1)NCC1CCCO1 (centres undefined)	0%	14	2	5	5%	16µM*
CN(C)c1ccc(/C=C2\C(=O)/C(=C\c3ccc(N(C)C)cc3)c3ccccc32)cc1	·	·	·	·	-12%	6%
CCCCCCCCCCCCOCCO	·	·	·	1	·	·
CCOc1ccccc1OCCCC(=O)Nc1ccc(OC)nc1	2%	3	-32*	-1	-4%	-2%
O=C(COC(=O)c1cc([N+](=O)[O-])ccc1Cl)NC1CCCC1	8%	2	1	6	-8%	?
O=[N+]([O-])c1ccc(O)c(C2=NNC(c3ccccc3F)C2)c1 (centres undefined)	-2%	-25	5	-1	-1%	35µM*
CCCCCOc1ccc(C2SC(=O)NC2=O)cc1OCC (centres undefined)	·	·	·	-1	·	·
O=[N+]([O-])c1cc(Br)cc(C=Nc2ccc3c(c2)OCO3)c1O	5%	-20	-1	0	-14%	45µM*
CC(=O)c1ccc(NC2=C(N3CCOCC3)C(=O)c3ccccc3C2=O)cc1	0%	-8	-30*	-18	-6%	-12%
CC1=C(n2nnc([N+](=O)[O-])n2)C(c2cccnc2)C(C#N)=C(N)O1 (centres undefined)	3%	-13	-67*	8	-7%	?
CN1CCN(Cc2c(O)ccc3cc(Br)ccc23)CC1	7%	2	-12	-1	-5%	35µM*
O=C(OCc1ccccc1)N1CCN(/[N+]([O-])=N/Oc2ccc([N+](=O)[O-])cc2[N+](=O)[O-])CC1	·	·	·	·	5%[0.457 µM]	?
O=C(O)c1cc([N+](=O)[O-])c(Sc2nc3ccccc3[nH]2)c([N+](=O)[O-])c1	-11%	-1	14	-29	3%	?
c1coc(CNc2nc[n+]3c4c2ncn4CC3)c1	·	13	·	·	0%	3%
